# Hits are enriched below; roughly 1.9% of the tested compounds scored in any of these assays.
# BaF3 parental: reduces parental Ba/F3 cell viability, JAK2V617F counter-screen; CellTiter-Glo ATP luminescence; inhibition, % at 5.6 µM; hit rate 1.1% among 220,000; AID 1486;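 active = inhibition above a per-campaign cutoff, the mean inhibition of all tested compounds plus 3 SD, cut at about 27% in these data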;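 also: 0% = DMSO wells and 100% = JAK Inhibitor I control wells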
# KLF5 inhibitor: inhibitors of KLF5 expression; DLD-1 KLF5 promoter-luciferase reporter, luminescence; inhibition, % at 5 µM; hit rate 0.23% among 290,000;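 active = inhibition above a per-plate limit of that plate's mean compound inhibition plus 3 SD, cut at about 60% in these data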;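 also: 0% = DMSO wells and 100% = LY294002 at 200 µM; higher means less KLF5 promoter-driven luciferase light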
# Ba/F3 V617F tox: lowers viability of Ba/F3 cells expressing EpoR and JAK2V617F | ATP luminescence | inhibition, % at 5.6 µM | hit rate 1.1% among 220,000;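 active = inhibition above the campaign mean plus 3 SD over all tested compounds, cut at about 24% in these data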;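 also: cytokine-independent growth of Ba/F3 cells driven by EpoR plus mutant JAK2; 0% = DMSO-treated cells and 100% = JAK inhibitor I control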
# APP 5UTR inh: APP translation inhibition | SH-SY5Y APP 5'UTR-luciferase reporter, luminescence | inhibition, % at 2 µM | hit rate 0.82% among 190,000 | AID 1285;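 active = inhibition above a set limit, derived from the sample mean plus 3 SD, cut at about 45% in these data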
# IEC-6 tox: kills IEC-6 intestinal cells in KLF5 counter-screen. IEC-6 cytotoxicity, luminescence viability. inhibition, % at 5 µM. hit rate 0.78% among 290,000;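 also: 0% = plate median of test compound wells and 100% = cytotoxic reference compound wells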
# IEC-6 cytotox cf: confirmation of cytotoxic compounds in rat IEC-6 intestinal epithelial cells; shares compounds with IEC-6 tox; IEC-6 rat intestinal epithelial viability, luminescence; inhibition, % at 5 µM; hit rate 63% among 1,900;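 also: 0% = vehicle and 100% = reference cytotoxic drug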
# * marks the source's active call; other numbers are inactive results; nt = no result shown. Rule as the data show it, unless noted: active = inhibition above about 22%; inactive = the rest.
SMILES,BaF3 parental,KLF5 inhibitor,Ba/F3 V617F tox,APP 5UTR inh,IEC-6 tox,IEC-6 cytotox cf
OC(c1cccc(Cl)c1)(c1cccc(Cl)c1)C1CN2CCC1CC2 (stereo not given),7.4,-31.0,3.4,-4.6,14.5,nt
c1ccc2c(c1)Sc1ccccc1N2CC1CN2CCC1CC2 (stereo not given),2.1,-30.0,2.5,nt,-3.4,nt
CCN1CCN(CC(c2ccccc2)c2ccccc2)CC1,nt,-16.0,nt,nt,-12.1,nt
COc1ccc(-c2cc(-c3ccccc3)[n+](C)c(-c3ccccc3)c2)cc1,76.2*,31.7,99.1*,-1.6,11.3,nt
CCN1CC=C(c2c[nH]c3ccccc23)CC1,72.9*,8.6,87.3*,2.3,-5.7,nt
CN(C)S(=O)(=O)c1cc(NC(=O)COC(=O)Cc2ccccc2)ccc1Cl,6.3,20.1,0.6,-9.3,2.9,nt
Cc1ccc(N2C(=O)NC(=O)/C(=C\C=C\c3ccco3)C2=O)cc1C,1.0,3.1,-2.5,47.4*,3.9,nt

# High-throughput results as filed in PubChem BioAssay.
